These results are taken from the supplement of paper PMC13380429.

This assay has as its system Vero E6 infected with SARS-CoV-2. Briefly: SARS-CoV-2 infection rate relative to infected DMSO; higher = more infection, active = 60 or less. To be noted: 24 h.
On to `C[C@H](Cc1cc2c(c(C(N)=O)c1)N(CCCO)CC2)NCCOc1ccccc1OCC(F)(F)F` [silodosin] (10 µM), for which the SARS-CoV-2 infection rate is 106% (inactive).

For the molecule `Cc1cc(O)c2c(c1)C(=O)c1cccc(O)c1C2=O` [chrysophanic-acid] (10 µM), the SARS-CoV-2 infection rate is 110% (inactive). The same measure for `Cc1cc(=O)n(-c2ccccc2)[nH]1` [N-demethylantipyrine] (10 µM): 101% (inactive). The value for `C#C[C@]1(O)CC[C@H]2[C@@H]3CCC4=CC(=O)CCC4=C3C=C[C@@]21CC` [gestrinone] (10 µM) was 103% (inactive); that for `C[C@@H]1CCO[C@H]2Cn3cc(C(=O)NCc4ccc(F)cc4F)c(=O)c(O)c3C(=O)N12` [dolutegravir] (10 µM) was 112% (inactive). The value for `CCC(CC)COC(=O)[C@H](C)N[P@](=O)(OC[C@H]1O[C@@](C#N)(c2ccc3c(N)ncnn23)[C@H](O)[C@@H]1O)Oc1ccccc1` [Remdesivir] (10 µM) was 26% (active). As for `O=C(COc1ccc(C(=O)c2ccccc2)cc1)NC1CCN(Cc2ccccc2)CC1` [adiporon] (10 µM), the SARS-CoV-2 infection rate was 106% (inactive). The same measure for `Nc1ncnc2c1C(=O)N(c1ccc([C@H]3CC[C@H](CC(=O)O)CC3)cc1)CCO2` (10 µM): 92.5% (inactive); for `Cc1cc(C)cc(OCC2CNC(=O)O2)c1` (stereo not drawn) [metaxalone] (10 µM): 97% (inactive); for `CCC(=O)OCC(=O)[C@@]1(OC(=O)CC)[C@H](C)C[C@H]2[C@H]3[C@H]([C@@H](O)C[C@@]21C)[C@@]1(C)C=CC(=O)C=C1C[C@H]3Cl` [alclometasone-dipropionate] (10 µM): 98% (inactive).

In the case of `COc1cc(C[C@@H](CO)[C@H](CO)Cc2ccc(O)c(OC)c2)ccc1O` [secoisolariciresinol-(-)] (10 µM), the SARS-CoV-2 infection rate was 109% (inactive).

Regarding `Cc1ccc(C(=O)Nc2ccc(CN3CCN(C)CC3)c(C(F)(F)F)c2)cc1C#Cc1cnc2cccnn12` [ponatinib] (10 µM), the SARS-CoV-2 infection rate is 97% (inactive). In the case of `CCCCCCCCCCOc1cc2c(O)c(C(=O)OCC)cnc2cc1OCC` [decoquinate] (10 µM), the SARS-CoV-2 infection rate is 101% (inactive). The same measure for `Cn1c(=O)c2[nH]cnc2n(C)c1=O` [aminophylline] (10 µM): 95% (inactive); for `CC(C)(C)c1ccc(C(=O)Nc2cn3cc(-n4ccnc4)ccc3n2)cc1` (10 µM): 100% (inactive).

As for `O=C(Nc1cc(C(F)(F)F)cc(C(F)(F)F)c1)c1cnc(Cl)nc1C(F)(F)F` (10 µM), the SARS-CoV-2 infection rate was 111% (inactive). The same measure for `CN1CCN(CCOc2cc(OC3CCOCC3)c3c(Nc4c(Cl)ccc5c4OCO5)ncnc3c2)CC1` [saracatinib] (10 µM): 110% (inactive).

In the case of `CC(C)(C)c1nc(-c2cccc(NS(=O)(=O)c3c(F)cccc3F)c2F)c(-c2ccnc(N)n2)s1` [dabrafenib] (10 µM), the SARS-CoV-2 infection rate was 114% (inactive). In the case of `COc1cc2ncnc(Nc3ccc(Oc4ccccc4)cc3)c2cc1OC` [SRC-kinase-inhibitor-I] (0.833333 µM), the SARS-CoV-2 infection rate was 110% (inactive).

Regarding `CC(=O)NC1CCSC1=O` (stereo not drawn) [citiolone] (10 µM), the SARS-CoV-2 infection rate was 107% (inactive). The same measure for `NCCc1c[nH]c2ccc(O)cc12` [serotonin] (10 µM): 108% (inactive).

As for `CCN(CC)CCCC(C)Nc1c2ccc(Cl)cc2nc2ccc(OC)cc12` (stereo not drawn) [mepacrine] (0.833333 µM), the SARS-CoV-2 infection rate was 55.5% (active).

With `CCNC(=O)[C@H]1O[C@@H](n2cnc3c(N)ncnc32)[C@H](O)[C@@H]1O` (10 µM), the SARS-CoV-2 infection rate is 92% (inactive). The value for `O=C1NC(c2ccccc2)(c2ccccc2)C(=O)N1COP(=O)(O)O` [fosphenytoin] (10 µM) was 123% (inactive).

`CC(=O)C1=C(O)[C@@H]2[C@H]3c4c[nH]c5cccc(c45)C[C@H]3C(C)(C)N2C1=O` [cyclopiazonic-acid] (0.833333 µM): the SARS-CoV-2 infection rate is 76.5% (inactive). The same measure for `CCCOc1ccc(S(=O)(=O)N2CCN(CCO)CC2)cc1-c1nc2c(CCC)cn(CC)c2c(=O)[nH]1` [mirodenafil] (10 µM): 95.5% (inactive); for `CN(C)C(=O)c1cc2cnc(Nc3ccc(N4CCNCC4)cn3)nc2n1C1CCCC1` [ribociclib] (10 µM): 113% (inactive); for `O=c1cc(-c2ccccc2)oc2cc(O)c(O)c(O)c12` [baicalein] (10 µM): 85% (inactive).
